# Results filed as inconclusive are left out. Activity calls are given as the source filed them. Calls come from the whole dose curve.
# Molecular target: Peroxisome proliferator-activated receptor delta (Homo sapiens) (UniProt Q03181)
# Assay: qHTS assay for small molecule agonists of peroxisome proliferator-activated receptor delta signaling (AID 588534);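 note: 0% = DMSO basal wells and 100% = positive control agonist at 10 µM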
# Details: HEK293T PPARdelta-UAS-bla, beta-lactamase ratio, 18 h; series mostly up to 76.7 µM; activation: at the top concentration
# In short: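 Agonist-mode qHTS; reporter cells, 5 hrs 37 C pre-incubation; compound titration, 18 hrs 37 C; CCF4 dye, 2 hrs RT; fluorescence read. EC50/efficacy via Hill fit.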
# Sequence of Peroxisome proliferator-activated receptor delta (Homo sapiens) (Q03181 whole entry, looked up): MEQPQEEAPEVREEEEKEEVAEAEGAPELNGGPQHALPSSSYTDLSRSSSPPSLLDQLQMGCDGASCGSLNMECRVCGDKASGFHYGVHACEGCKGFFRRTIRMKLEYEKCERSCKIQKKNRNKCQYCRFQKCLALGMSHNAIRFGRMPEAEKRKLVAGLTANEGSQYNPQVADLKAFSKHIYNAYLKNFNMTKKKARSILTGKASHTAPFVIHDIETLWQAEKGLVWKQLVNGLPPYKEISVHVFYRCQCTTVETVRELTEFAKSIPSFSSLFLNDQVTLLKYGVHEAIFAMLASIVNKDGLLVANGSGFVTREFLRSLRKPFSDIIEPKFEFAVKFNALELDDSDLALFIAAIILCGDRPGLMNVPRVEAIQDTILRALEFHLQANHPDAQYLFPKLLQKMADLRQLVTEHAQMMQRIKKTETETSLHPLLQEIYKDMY
SMILES,activation,outcome
COCCOCCOCCO,5.68% (inactive),
CC(=O)Nc1cccc(C)c1,0.0454% (inactive),
CC(=O)c1cc(C)oc1C,-2.59% (inactive),
Cc1ccc2ccccc2c1[N+](=O)[O-],-2.25% (inactive),
CCNS(=O)(=O)c1ccc(C)cc1,-0.0574% (inactive),
CCCCOCCOCCOCCCC,10.6% (inactive),
CCCCCCCCC,10.7% (inactive),
C=Cc1cccc(C)c1,8.21% (inactive),
C=CCOC(=O)CC(C)C,-6.24% (inactive),
O=C1OC(=O)c2cc([N+](=O)[O-])ccc21,3.63% (inactive),
OC1CCCCCCCCCCC1,1.76% (inactive),
Nc1nc(CC(=O)O)cs1,3.58% (inactive),
CCCCCc1ccc(N)cc1,-2.01% (inactive),
CC/C=C1/OC(=O)c2ccccc21,-0.941% (inactive),
O=[N+]([O-])c1ccc(F)cc1F,-1.74% (inactive),
O=C(O)c1cccc([N+](=O)[O-])c1,,inactive
Nc1nccs1,0.396% (inactive),
Cc1ccccc1OCC1CO1 (stereo not given),3.79% (inactive),
CCCCOC(=O)c1ccccc1,0.106% (inactive),
CC(C)=CCC/C(C)=C/C=O,,inactive

SMILES,activation,outcome
O=[N+]([O-])c1cc(N(CCO)CCO)ccc1NCCO,,inactive
CC1CCC(C(C)C)C(O)C1 (stereo not given),2.97% (inactive),
O=[N+]([O-])c1ccccc1CCO,-2.16% (inactive),
C=CCOC(=O)COCCC(C)C,-1.15% (inactive),
Nc1cc([N+](=O)[O-])ccc1O,,inactive
CCOC(C)=O,8.97% (inactive),
O=C(O)CNC(=O)c1ccc(CO)o1,-9.52% (inactive),
CC(=O)OC1CCC(C(C)(C)C)CC1 (stereo not given),2.6% (inactive),
Cc1cc(-c2ccc(N=Nc3cc(S(=O)(=O)O)c4ccccc4c3N)c(C)c2)ccc1N=Nc1cc(S(=O)(=O)O)c2ccccc2c1N,1.69% (inactive),
CC(C)(N=C=O)c1cccc(C(C)(C)N=C=O)c1,2.17% (inactive),
CCCCCCc1ccc(-c2ccc(C#N)cc2)cc1,14.4% (inactive),
CCOc1cccc(N)c1,16.1% (inactive),
Cc1cccc(Br)c1,4.62% (inactive),
O=C(Cl)c1ccc(C(=O)Cl)cc1,-1.63% (inactive),
FC(F)(F)c1ccc(Cl)c(Cl)c1,1.12% (inactive),
CCCCNCC,8.6% (inactive),
OC(CCl)CCl,9.83% (inactive),
COc1ccc(N)c(OC)c1,-5.72% (inactive),
O=c1[nH]ncc2ccccc12,-8.59% (inactive),
CC(C)(C)C(O)/C(=C\c1ccc(Cl)cc1)n1cncn1 (stereo not given),-4.73% (inactive),

# — PubChem BioAssay (NCATS)
